Laboratory results: ChEMBL document CHEMBL1961873, “Compounds: GSK PKIS; Assays: Nanosyn kinase panel” (2012)

What was measured:
[1] = target: Sphingosine kinase 1 (Homo sapiens) (UniProt Q9NYA1); conditions: at 1 µM;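 also: mean SPHK1 inhibition value reported from the GSK PKIS kinase panel screen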
[2] = target: T1, Sphingosine kinase 2 (Homo sapiens) (UniProt Q9NRA0); conditions: at 0.1 µM
T1 sequence (whole entry): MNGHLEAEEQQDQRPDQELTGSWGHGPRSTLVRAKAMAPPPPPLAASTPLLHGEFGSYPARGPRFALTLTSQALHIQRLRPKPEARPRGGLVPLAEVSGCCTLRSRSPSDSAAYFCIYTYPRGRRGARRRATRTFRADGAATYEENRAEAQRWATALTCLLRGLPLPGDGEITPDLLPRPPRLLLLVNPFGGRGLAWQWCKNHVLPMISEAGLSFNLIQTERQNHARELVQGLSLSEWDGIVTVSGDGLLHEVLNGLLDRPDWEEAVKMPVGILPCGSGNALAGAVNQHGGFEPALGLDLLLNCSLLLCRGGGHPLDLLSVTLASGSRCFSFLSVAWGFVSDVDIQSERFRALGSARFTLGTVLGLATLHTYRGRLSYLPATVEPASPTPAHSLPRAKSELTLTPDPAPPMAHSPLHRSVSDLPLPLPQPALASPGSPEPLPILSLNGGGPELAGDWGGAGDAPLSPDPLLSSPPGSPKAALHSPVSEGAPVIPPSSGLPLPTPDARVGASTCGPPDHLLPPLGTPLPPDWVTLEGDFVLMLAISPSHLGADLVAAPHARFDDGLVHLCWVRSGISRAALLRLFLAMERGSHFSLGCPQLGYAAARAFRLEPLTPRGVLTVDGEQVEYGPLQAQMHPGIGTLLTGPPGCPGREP

[3] = target: T1, Sphingosine kinase 2 (Homo sapiens); conditions: at 1 µM
[4] = target: Casein kinase II subunit alpha (Homo sapiens) (UniProt P68400); conditions: at 0.1 µM
[5] = target: Casein kinase II subunit alpha (Homo sapiens) (UniProt P68400); conditions: at 1 µM
[6] = target: T2, Inhibitor of nuclear factor kappa-B kinase subunit alpha (Homo sapiens) (UniProt O15111); conditions: at 0.1 µM
T2 sequence (whole entry): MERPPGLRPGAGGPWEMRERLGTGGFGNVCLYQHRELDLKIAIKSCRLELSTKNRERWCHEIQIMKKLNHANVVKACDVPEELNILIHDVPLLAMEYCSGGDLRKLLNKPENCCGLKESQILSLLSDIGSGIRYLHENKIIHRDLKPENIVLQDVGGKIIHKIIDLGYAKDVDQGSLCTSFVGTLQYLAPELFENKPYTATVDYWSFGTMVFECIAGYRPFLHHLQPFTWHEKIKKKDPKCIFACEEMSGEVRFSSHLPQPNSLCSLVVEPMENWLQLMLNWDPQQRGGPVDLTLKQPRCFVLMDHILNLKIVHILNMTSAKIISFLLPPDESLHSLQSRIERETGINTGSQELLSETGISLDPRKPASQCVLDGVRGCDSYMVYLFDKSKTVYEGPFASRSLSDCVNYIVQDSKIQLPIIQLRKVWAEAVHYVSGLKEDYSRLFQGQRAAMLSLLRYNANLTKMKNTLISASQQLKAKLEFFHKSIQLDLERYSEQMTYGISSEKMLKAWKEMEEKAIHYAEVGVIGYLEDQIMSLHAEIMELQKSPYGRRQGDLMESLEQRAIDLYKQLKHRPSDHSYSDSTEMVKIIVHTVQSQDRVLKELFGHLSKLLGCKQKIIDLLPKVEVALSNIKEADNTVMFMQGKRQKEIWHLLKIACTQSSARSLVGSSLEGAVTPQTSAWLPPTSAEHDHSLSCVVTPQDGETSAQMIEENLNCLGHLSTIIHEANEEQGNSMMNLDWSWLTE

[7] = target: T3, Inhibitor of nuclear factor kappa-B kinase subunit beta (Homo sapiens) (UniProt O14920); conditions: at 0.1 µM
T3 sequence (whole entry): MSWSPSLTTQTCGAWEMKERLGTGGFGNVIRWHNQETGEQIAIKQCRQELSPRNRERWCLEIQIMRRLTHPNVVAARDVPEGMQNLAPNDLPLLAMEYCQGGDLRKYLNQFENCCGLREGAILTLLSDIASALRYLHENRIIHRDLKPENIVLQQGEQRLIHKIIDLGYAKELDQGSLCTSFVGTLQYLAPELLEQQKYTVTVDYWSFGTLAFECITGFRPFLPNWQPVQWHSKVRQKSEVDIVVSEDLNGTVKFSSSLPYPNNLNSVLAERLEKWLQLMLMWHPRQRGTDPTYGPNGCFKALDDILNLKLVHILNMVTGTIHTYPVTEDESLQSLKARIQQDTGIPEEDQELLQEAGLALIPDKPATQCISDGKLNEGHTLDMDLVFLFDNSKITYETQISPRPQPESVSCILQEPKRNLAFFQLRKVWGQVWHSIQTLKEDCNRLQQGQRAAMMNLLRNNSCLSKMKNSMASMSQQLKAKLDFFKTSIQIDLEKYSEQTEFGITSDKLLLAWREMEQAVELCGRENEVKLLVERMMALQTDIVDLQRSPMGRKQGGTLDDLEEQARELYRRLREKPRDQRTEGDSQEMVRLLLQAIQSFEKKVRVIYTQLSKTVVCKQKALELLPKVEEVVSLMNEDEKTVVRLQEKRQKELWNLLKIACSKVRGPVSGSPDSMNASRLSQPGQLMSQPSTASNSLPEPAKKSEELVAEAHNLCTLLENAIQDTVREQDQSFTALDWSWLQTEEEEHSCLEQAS

[8] = target: T3, Inhibitor of nuclear factor kappa-B kinase subunit beta (Homo sapiens); conditions: at 1 µM
[9] = target: T4, Inhibitor of nuclear factor kappa-B kinase subunit epsilon (Homo sapiens) (UniProt Q14164); conditions: at 0.1 µM
T4 sequence (whole entry): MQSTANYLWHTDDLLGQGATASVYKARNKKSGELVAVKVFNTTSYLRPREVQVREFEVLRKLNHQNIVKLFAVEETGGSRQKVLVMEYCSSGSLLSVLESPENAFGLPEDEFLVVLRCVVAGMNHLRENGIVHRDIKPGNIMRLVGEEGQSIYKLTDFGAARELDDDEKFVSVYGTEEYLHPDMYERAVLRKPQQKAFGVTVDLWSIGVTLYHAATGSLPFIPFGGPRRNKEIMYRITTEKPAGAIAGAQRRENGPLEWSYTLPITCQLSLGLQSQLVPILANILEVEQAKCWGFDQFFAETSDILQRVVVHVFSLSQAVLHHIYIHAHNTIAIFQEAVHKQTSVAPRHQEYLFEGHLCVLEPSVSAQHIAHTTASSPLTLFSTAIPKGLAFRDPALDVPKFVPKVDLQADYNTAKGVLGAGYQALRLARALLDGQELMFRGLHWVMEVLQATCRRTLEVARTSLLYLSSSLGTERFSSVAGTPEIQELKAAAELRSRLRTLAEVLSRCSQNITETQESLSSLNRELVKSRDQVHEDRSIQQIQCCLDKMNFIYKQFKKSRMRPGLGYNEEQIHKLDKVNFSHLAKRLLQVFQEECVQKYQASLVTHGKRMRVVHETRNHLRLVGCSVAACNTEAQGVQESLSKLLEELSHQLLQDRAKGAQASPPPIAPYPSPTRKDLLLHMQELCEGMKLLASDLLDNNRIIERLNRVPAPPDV

[10] = target: T4, Inhibitor of nuclear factor kappa-B kinase subunit epsilon (Homo sapiens); conditions: at 1 µM
[11] = target: T5, Serine/threonine-protein kinase Nek1 (Homo sapiens) (UniProt Q96PY6); conditions: at 0.1 µM
T5 sequence (whole entry): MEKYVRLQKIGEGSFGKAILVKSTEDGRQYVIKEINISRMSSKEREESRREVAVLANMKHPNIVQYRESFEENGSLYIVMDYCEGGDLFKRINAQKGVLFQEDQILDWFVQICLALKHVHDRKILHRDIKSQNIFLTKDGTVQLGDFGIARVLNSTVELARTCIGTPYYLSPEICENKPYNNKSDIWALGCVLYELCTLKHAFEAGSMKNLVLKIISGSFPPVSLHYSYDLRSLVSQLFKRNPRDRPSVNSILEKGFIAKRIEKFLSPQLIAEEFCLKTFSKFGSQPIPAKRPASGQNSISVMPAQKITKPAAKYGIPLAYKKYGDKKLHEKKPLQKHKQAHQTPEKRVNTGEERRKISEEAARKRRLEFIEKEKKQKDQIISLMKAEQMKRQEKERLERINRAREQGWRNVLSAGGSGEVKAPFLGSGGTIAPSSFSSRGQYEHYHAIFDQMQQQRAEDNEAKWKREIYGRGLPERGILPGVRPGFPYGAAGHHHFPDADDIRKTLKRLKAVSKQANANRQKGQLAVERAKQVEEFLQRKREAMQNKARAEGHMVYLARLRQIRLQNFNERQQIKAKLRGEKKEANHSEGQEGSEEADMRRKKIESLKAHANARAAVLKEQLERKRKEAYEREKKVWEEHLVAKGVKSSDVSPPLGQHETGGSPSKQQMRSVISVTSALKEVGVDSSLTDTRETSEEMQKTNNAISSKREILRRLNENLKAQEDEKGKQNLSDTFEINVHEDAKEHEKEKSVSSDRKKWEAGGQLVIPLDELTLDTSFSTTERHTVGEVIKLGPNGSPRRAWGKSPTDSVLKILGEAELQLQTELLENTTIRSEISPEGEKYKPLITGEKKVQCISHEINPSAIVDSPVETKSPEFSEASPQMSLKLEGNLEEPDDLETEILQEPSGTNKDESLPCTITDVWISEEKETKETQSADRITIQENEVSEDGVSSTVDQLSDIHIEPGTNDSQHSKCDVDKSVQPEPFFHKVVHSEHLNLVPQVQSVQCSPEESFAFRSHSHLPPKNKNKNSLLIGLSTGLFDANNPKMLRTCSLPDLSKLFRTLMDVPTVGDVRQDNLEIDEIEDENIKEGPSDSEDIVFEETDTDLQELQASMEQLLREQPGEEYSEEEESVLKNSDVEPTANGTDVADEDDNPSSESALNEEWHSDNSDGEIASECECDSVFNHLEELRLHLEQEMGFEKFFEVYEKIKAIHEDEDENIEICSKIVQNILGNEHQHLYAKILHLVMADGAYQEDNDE

[12] = target: T5, Serine/threonine-protein kinase Nek1 (Homo sapiens); conditions: at 1 µM
[13] = target: T6, Serine/threonine-protein kinase Nek2 (Homo sapiens) (UniProt P51955); conditions: at 0.1 µM
T6 sequence (whole entry): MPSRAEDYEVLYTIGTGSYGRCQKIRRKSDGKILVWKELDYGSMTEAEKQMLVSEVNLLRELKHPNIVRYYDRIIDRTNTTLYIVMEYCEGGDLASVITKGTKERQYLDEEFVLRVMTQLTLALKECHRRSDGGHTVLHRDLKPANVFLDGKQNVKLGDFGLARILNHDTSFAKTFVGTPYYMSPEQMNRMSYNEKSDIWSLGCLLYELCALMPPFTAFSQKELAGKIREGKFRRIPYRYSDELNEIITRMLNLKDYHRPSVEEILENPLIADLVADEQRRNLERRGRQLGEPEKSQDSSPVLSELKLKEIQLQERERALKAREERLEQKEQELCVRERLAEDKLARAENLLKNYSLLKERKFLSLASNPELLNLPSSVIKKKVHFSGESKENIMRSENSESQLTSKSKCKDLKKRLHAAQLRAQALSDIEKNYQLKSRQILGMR

[14] = target: T6, Serine/threonine-protein kinase Nek2 (Homo sapiens); conditions: at 1 µM
[15] = target: Serine/threonine-protein kinase Nek6 (Homo sapiens) (UniProt Q9HC98); conditions: at 0.1 µM
[16] = target: Serine/threonine-protein kinase Nek6 (Homo sapiens) (UniProt Q9HC98); conditions: at 1 µM
[17] = target: Serine/threonine-protein kinase Nek7 (Homo sapiens) (UniProt Q8TDX7); conditions: at 0.1 µM
[18] = target: Serine/threonine-protein kinase Nek7 (Homo sapiens) (UniProt Q8TDX7); conditions: at 1 µM
[19] = target: T7, Serine/threonine-protein kinase Nek9 (Homo sapiens) (UniProt Q8TD19); conditions: at 0.1 µM;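 also: reported value is the mean percent inhibition of NEK9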
T7 sequence (whole entry): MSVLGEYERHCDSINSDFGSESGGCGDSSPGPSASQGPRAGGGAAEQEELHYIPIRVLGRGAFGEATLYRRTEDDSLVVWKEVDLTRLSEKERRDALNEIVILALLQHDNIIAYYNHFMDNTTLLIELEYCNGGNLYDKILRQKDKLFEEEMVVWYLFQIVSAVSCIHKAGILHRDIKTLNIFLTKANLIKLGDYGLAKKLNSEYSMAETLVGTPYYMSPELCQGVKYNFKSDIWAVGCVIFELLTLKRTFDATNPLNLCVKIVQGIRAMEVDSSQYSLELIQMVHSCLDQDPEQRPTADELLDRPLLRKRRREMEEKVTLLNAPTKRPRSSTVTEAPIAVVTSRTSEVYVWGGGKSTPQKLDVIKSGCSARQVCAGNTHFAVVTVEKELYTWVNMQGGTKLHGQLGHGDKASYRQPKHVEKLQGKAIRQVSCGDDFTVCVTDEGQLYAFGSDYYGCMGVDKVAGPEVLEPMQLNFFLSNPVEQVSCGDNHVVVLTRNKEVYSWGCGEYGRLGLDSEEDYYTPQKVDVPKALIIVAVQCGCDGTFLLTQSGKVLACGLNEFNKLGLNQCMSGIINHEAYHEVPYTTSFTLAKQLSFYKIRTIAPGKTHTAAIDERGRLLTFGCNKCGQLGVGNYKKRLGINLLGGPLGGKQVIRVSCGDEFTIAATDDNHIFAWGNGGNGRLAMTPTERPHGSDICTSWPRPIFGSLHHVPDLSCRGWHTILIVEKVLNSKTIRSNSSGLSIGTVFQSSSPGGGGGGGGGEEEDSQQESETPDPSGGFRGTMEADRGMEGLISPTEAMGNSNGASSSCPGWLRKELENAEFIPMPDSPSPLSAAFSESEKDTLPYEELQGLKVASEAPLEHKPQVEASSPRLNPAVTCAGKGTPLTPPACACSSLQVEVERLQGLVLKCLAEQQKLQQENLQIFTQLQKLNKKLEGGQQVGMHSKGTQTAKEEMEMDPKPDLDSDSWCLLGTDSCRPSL

[20] = target: T2, Inhibitor of nuclear factor kappa-B kinase subunit alpha (Homo sapiens); conditions: at 1 µM

Chain of Casein kinase II subunit alpha (Homo sapiens) (P68400 whole entry, looked up): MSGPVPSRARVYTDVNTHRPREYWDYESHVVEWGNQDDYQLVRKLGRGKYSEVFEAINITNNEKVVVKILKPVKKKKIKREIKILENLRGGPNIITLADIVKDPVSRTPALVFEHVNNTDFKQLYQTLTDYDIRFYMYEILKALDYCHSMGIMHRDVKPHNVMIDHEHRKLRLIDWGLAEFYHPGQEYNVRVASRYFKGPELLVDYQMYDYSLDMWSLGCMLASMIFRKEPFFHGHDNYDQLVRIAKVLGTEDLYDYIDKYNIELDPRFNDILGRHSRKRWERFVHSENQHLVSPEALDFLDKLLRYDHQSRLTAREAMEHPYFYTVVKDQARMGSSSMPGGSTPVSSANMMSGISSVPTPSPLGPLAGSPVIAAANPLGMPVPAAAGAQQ
Chain of Serine/threonine-protein kinase Nek6 (Homo sapiens) (Q9HC98 whole entry): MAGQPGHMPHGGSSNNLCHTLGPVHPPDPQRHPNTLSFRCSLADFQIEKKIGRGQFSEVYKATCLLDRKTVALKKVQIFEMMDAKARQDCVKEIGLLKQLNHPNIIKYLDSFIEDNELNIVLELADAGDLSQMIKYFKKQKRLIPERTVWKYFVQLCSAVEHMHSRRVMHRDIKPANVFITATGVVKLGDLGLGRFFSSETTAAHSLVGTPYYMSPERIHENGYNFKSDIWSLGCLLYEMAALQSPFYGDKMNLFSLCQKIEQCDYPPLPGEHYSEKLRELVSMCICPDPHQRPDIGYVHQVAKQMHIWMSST
Chain of Serine/threonine-protein kinase Nek7 (Homo sapiens) (Q8TDX7 whole entry, looked up): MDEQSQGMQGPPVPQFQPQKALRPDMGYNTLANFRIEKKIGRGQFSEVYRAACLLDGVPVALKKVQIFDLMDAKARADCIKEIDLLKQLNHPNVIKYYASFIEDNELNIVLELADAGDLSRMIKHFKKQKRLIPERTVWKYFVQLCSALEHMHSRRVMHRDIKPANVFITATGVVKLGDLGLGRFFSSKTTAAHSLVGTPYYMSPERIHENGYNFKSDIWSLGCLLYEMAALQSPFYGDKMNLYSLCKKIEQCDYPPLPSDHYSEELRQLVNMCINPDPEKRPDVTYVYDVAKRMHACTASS
Chain of Sphingosine kinase 1 (Homo sapiens) (Q9NYA1 whole entry): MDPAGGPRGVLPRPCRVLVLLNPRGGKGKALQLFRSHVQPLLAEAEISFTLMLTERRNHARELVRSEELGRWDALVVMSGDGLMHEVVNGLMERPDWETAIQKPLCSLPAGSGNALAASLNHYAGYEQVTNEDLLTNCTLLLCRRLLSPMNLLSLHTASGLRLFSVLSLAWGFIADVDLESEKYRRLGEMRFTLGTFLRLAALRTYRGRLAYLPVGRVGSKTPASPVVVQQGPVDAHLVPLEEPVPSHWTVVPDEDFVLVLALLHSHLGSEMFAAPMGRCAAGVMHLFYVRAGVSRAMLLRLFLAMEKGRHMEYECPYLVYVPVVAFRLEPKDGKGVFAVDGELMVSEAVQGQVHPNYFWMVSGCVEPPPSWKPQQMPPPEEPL

SMILES	inhibition [1]	inhibition [2]	inhibition [3]	inhibition [4]	inhibition [5]	inhibition [6]	inhibition [7]	inhibition [8]	inhibition [9]	inhibition [10]	inhibition [11]	inhibition [12]	inhibition [13]	inhibition [14]	inhibition [15]	inhibition [16]	inhibition [17]	inhibition [18]	inhibition [19]	inhibition [20]
CCn1c(-c2nonc2N)nc2ccncc21	-0.31%	-1.06%	0.26%	-4.19%	-5.18%	-7.12%	5.3%	3.24%	3.33%	0.86%	1.01%	0.07%	2.29%	1.09%	2.53%	-2.93%	3.2%	2.01%	0.35%	
Nc1ncnc2occ(-c3ccc(NC(=O)Nc4cccc(C(F)(F)F)c4)cc3)c12	-6.26%	0.27%	1.95%	7.18%	4.76%	6.44%	6.2%	7.53%	8.03%	9.66%	7.14%	41.9%	6.56%	7.21%	2.78%	1.33%	2.42%	-0.46%	5.7%	11.1%
